In ChEMBL document CHEMBL4513216, “Probing the Open Global Health Chemical Diversity Library for Multistage-Active Starting Points for Next-Generation Antimalarials” (ACS Infect Dis, 2020):
Among all 68,000 compounds or so, about 2,700 (4%) showed an effect of 50% or more. The sample holds strong results, similar compounds and a random draw of the others, so the mix is not that of the screen.

test system: Plasmodium berghei; assay: Screen against P. berghei liver stage (PbLuc), transformed with Luciferase, at 2uM; type: functional, HepG2; conditions: tested at 2 uM

Compound | INHIBITION
COc1ccc(Cl)cc1CS(=O)(=O)CC(=O)N(C)Cc1ccccc1F | 51.94%
CS(=O)(=O)Cc1noc(CN2CCc3c(Cl)cccc3C2)n1 | -6.67%
O=C1NCCCCC1NC(=O)N1CCCc2cc(F)ccc21 (centres undefined) | -30.43%
CC(CCNC(=O)NCCc1ccc(S(N)(=O)=O)cc1)c1ccccc1 (centres undefined) | 23.76%
Cc1noc(C)c1CN1CCn2cc(CNc3ccccn3)nc2C1 | 6.07%
CCOCC(=O)N1C[C@@H](NC(C)=O)[C@H](c2ccc(OC)cc2)C1 | 20.15%
CCN(CC)C(=O)CNC(=O)N1CCC(c2ccc(OC)cc2)C1 (centres undefined) | 26.44%
CC(C)=CCC1(C(=O)O)CCCN(CCC(=O)NC2CC2)C1 (centres undefined) | 9.43%
Cc1ccccc1-n1c(C)cc(C(=O)N2CCn3c(C)nnc3C2)c1C | -61.5%
CCC(=O)Nc1ccc2c(c1)C1(CCOCC1)CN2CCF | -24.5%
CCC(C)NC(=O)c1nnn(-c2cccc3c2CCN(C)C3)c1C (centres undefined) | -46.36%
Cc1cccc(CN2CCCCC23CCNC3)n1 (centres undefined) | 22.16%
NC(=O)C1(CCCc2ccccn2)CCCN(CCO)C1 (centres undefined) | -17.3%
N[C@H]1CN(CCCOc2ccccc2)C[C@@H]1C1CC1 | 18.64%
C=C(C)COc1cccc(CN(C)C(C)c2ccncn2)c1 (centres undefined) | 53.17%
CCC1CN(C(=O)c2cccc(O)c2)CCC(=O)N1Cc1ccccc1 (centres undefined) | -0.23%
CSc1ccc(NC(=O)COCc2ccccc2)nc1 | 12.43%
O=C(O)c1ccccc1-n1cnc(CN2CCc3ccccc32)c1 | -26.26%
CS(=O)(=O)N1CCC(NC(=O)COc2ccc(Cl)cc2)CC1 | 54.86%
CSc1ccccc1CN1C[C@@H]2CC[C@H]1CN(Cc1[nH]cnc1C)C2 | 8.26%
CCN1CC2(CCC1=O)CCN(CCc1nccn1C)CC2 | 25.65%
CN(C[C@@H]1CCC[C@@H]2CN(Cc3cccnc3)C[C@@H]21)C1CC1 | 61.09%
Cc1cc(NC(=O)NCC(O)c2ccc(F)cc2)n(C)n1 (centres undefined) | 50.75%
CCc1nc(C)sc1CN1CC[C@](O)(CC)[C@H](O)C1 | 20.36%
CCn1cnnc1CNC(=O)N1CCCCCC1 | -8.32%

Compound | INHIBITION
COc1cccc(C(=O)N2CC[C@@H]3[C@H](CC2)N(C)CCS3(=O)=O)c1 | -14.21%
CCCC1CCCN(C(=O)CCn2cccn2)CC1 (centres undefined) | 63.68%
CO[C@@H]1CCN(C(=O)c2ccsc2)[C@@H]2CN(CC3CC3)C[C@@H]21 | 54.01%
Cc1ccc(Sc2nccn(C)c2=O)cc1 | -2.44%
O=C(NCc1ccccn1)[C@@H]1CC[C@@H]2[C@@H](CCN2c2ncc(F)cn2)O1 | 21.77%
O=C(CN1CCCCCC1=O)NCC1CCN(c2ccccc2)C1 (centres undefined) | -17.17%
CC(C)(CNC(=O)Nc1ccc(S(=O)(=O)C(F)F)cc1)N1CCOCC1 | 53.63%
CSc1cc2c(cc1NC(=O)N(C)Cc1ccncc1)OCCO2 | -10.36%
COC(=O)C(C)(C)NC(=O)C1CC(=O)N(CC(F)(F)F)C1 (centres undefined) | 54.62%
O=C(C1CC1)N(Cc1ccc2cc[nH]c2c1)C1CC1 | 11.43%
CN(Cc1cncs1)C1CCN(C(=O)OC(C)(C)C)CC1 | 12.83%
CCCC(=O)N1CCOC2(COCCN(CC(=O)NC)C2)C1 (centres undefined) | 43.03%
CNC(=O)N1CC[C@H]2N(C)CC[C@@]2(C(=O)Nc2ccccc2)CC1 | 62.13%
Cc1cc(C)c2[nH]c(=O)c(CN3CCCC4(C3)CN(C)C(=O)O4)cc2c1 (centres undefined) | 15.08%
CCCN1C[C@H](NC(=O)c2ccccc2F)[C@@H](c2ccc(OC)cc2)C1 | 16.55%
Cc1ccc(C)c2c1NC(=O)C2CC(=O)O (centres undefined) | 42.8%
O=C([C@H]1C[C@H]2OCC[C@H]2N(CCc2ccccc2)C1)N1CCCCO1 | -10.8%
COc1cc(C(=O)O)cc(I)c1OCC(=O)NCCc1ccccc1 | 56.69%
Cc1nccn1C1CCCN(C(=O)c2ccc3c(c2)nnn3C)C1 (centres undefined) | 1.61%
CCN(C(C)=O)c1nc(CN2CCN(c3nccs3)CC2)cs1 | 55.36%
COc1ccc(C(=O)N2CC[C@@H]3[C@H](CC2)N(C)CCS3(=O)=O)cc1 | -17.39%
Cc1nnc(NC(=O)c2c3c(nn2C2CCS(=O)(=O)C2)CCC3)s1 (centres undefined) | 48.68%
O=C(c1cc(F)ccc1O)N1CCN(C(=O)C2CCC2)CC1 | -10%
CCc1nnc2n1CCN(c1nc(C)cc(N(C)C)n1)C2 | 62.51%
Cc1ccc(CN(Cc2[nH]cnc2C)C2CC(C)(C)NC(C)(C)C2)o1 | -13%

Compound | INHIBITION
CCc1nnc(CNC(=O)CCC2CCCN(C)C2)s1 (centres undefined) | 52.47%
FC(F)(F)c1[nH]nc2c1CN(Cc1ccccc1)CC2 | 57.77%
CCn1c(C2CCN(C(=O)c3cc(CC(C)C)on3)CC2)nn(C)c1=O | -5.44%
O=C(NCc1cc[nH]n1)N1CCN(c2ncccn2)CC1 | -23.42%
CC(C)CN1CCC(c2nnc(CN3CCCC3)n2C2CC2)CC1 | 8.03%
CCc1cc(NC(=O)C2CCCN(C(=O)NCC(C)C)C2)[nH]n1 (centres undefined) | 6.62%
CN1CCN(C(=O)Cc2ccc(S(=O)(=O)C(F)F)cc2)CC1 | 63.39%
Cc1c(CN2C[C@@H](O)[C@H](Oc3cccc(F)c3)C2)cnn1C | 55.32%
O=C1NC2(CCN(Cc3cccs3)CC2)CC1c1ccncc1 (centres undefined) | -13.79%
CCC(C)(C)NC(=O)Cn1nnc(CN(C)C(=O)c2ccccc2)n1 | 2.49%
CCc1nnc2n1CCN(C(=O)c1cc(C)n(-c3ccccc3)c1C)C2 | -68.26%
O=C(NCc1cc[nH]n1)NC1CCCN(c2ncccn2)C1 (centres undefined) | 12.8%
O=C([C@H]1COC[C@H]2CN(C3CCCC3)C[C@H]21)N1CCOCC1 | 12.4%
CCC(C)N1C(=O)c2ccc(C(=O)NCCc3c[nH]cn3)cc2C1=O (centres undefined) | 35.09%
CN(Cc1ccco1)[C@@H]1CN(Cc2cccnc2)C[C@@H]2CCCO[C@@H]21 | 29.36%
Cc1ccc2nc(CN3CCN(C4CCCC4)C(=O)C3)cc(O)c2c1 | -87.32%
COC(=O)N1CC[C@@]2(C1)[C@H](OC)CN(c1ccccc1)S2(=O)=O | 22.01%
CCN(CC)C1(Cc2cc(-c3cccc(O)c3)on2)COC1 | 10.08%
NC(=O)C1CCN(C(=O)NCc2ccccc2-n2cccn2)C1 (centres undefined) | 32.41%
O=C(O)c1cc(S(=O)(=O)Nc2ccc(F)cc2F)cc2c1OCCO2 | -29.54%
Cc1ccc(C2COCCN2C(=O)c2ccc(CN(C)C)cc2)o1 (centres undefined) | 27.84%
CSc1ccsc1C(=O)NC(C)c1ccc2c(c1)CCC(=O)N2 (centres undefined) | 0.48%
Cc1nc(N2C[C@H]3CNC[C@H]3C2)c2sccc2n1 | 50.98%
CCCN1CCCC2(CCN(S(=O)(=O)N3CCC(OC)CC3)C2)C1=O (centres undefined) | -46.38%
COCCc1noc(CN2C(=O)OC[C@@H]2C(C)C)n1 | -7.66%

Compound | INHIBITION
CC(C)c1ccc(CCC(=O)N2CCOCC2c2ncon2)cc1 (centres undefined) | 15.47%
Cc1nc(C)n(CC2CCCCN2CC(=O)Nc2c(C)n[nH]c2C)n1 (centres undefined) | -91.52%
COc1cccc(N2CCC(N3C[C@@H](NC(C)=O)[C@H](C(C)C)C3)CC2)c1 | 52.98%
O=c1ccc(-c2cccs2)nn1CN1CCOC(c2ccccc2)C1 (centres undefined) | -30.87%
COc1cc(NCCNC(=O)c2cc[nH]c2C)cc(OC)c1 | 12.43%
O=C(c1cnnn1-c1ccccc1)N1CCCC(c2ccn[nH]2)C1 (centres undefined) | -44.17%
Cc1ccc2[nH]c(C(=O)NCCCn3ccnn3)c(C)c2c1 | 22.39%
Cc1cc(CN2CCN(CC3CC3)[C@@H]3CS(=O)(=O)C[C@@H]32)cc(C)c1O | 25.45%
Cn1cnnc1C1CCCN(c2nc3ccccc3o2)C1 (centres undefined) | 44.25%
CNC(=O)c1nn(C)cc1NC(=O)C(C)n1ncc(Cl)c1C (centres undefined) | -11.07%
Cc1cccc(COC[C@@H]2CC[C@H]3[C@H](CCN3Cc3ccco3)O2)n1 | 2.39%
CC(=O)N1CCOC(c2cc(N3CC(O)C3)nc(C)n2)C1 (centres undefined) | 18.8%
CC(C)(C)c1cnc(CN2CCCC2Cn2cccn2)o1 (centres undefined) | -50.72%
Cc1nc(CC(=O)N2CCC(c3ccn4nccc4n3)CC2)cs1 | 3.03%
Cc1nc2ccccc2nc1CN1CCCC1c1c(C)nn(C)c1C (centres undefined) | 28.51%
CC[C@@H]1N(Cc2ccsc2)CCC[C@]12CCC(=O)N2CCOC | -27.69%
COCCOc1cccc(CNCc2ccc(-n3cncn3)nc2)c1 | 5.47%
COc1ccc(CCNC(=O)N2CCCC(c3nncn3C)C2)cc1 (centres undefined) | 55.45%
Cc1ncc(CN(C)C(=O)Nc2ccc(CN3CCOC3=O)cc2)s1 | 10.61%
CS(=O)(=O)c1cccc(OCC(=O)N2CCCC2c2ccc[nH]2)c1 (centres undefined) | 9.27%
CNC(=O)CCN(C)CC1(c2ccc(Br)cc2)CC1 | -43.52%
CN(C)C(=O)CO[C@H]1CO[C@@]2(CCN(Cc3ccsc3)C2)C1 | -9.99%
O=C(NC1CCC1)[C@@H]1CCO[C@@H]2CCN(C3CCCC3)C[C@@H]21 | 23.93%
CCCOC(C)Cn1ccc2[nH]c(=O)c(C#N)cc2c1=O (centres undefined) | 59.1%
